Laboratory results as given in PubChem BioAssay (NCATS).
Inconclusive results are not listed. Activity calls are given as the source filed them. Unless noted, calls come from the whole dose curve; as a rule, active = well fitted curve in either direction with a large enough effect (not every such curve was filed as active); inconclusive = small, poorly fitted or top-dose-only effect, or another doubt; inactive = flat fitted curve, though single readings scatter.

Tests used:
[1] = molecular target: Lysosomal acid glucosylceramidase (Homo sapiens) (UniProt P04062); test: Glucocerebrosidase-p2 (AID 348; in the data active = potency below about 10 µM; note: potency is the fitted concentration of half-maximal effect); conditions: purified GBA, blue fluorogenic substrate, 40 min
Outline: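 Compounds titrated from 0.6 nM upwards against 0.2 nM enzyme in pH 5.9 citric acid/KH2PO4, taurocholate, tween-20; blue fluorogenic substrate 80 uM, 40 min room temperature, stopped and read Ex 365/Em 440 for AC50.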

[2] = AP1 Signaling Pathway (AID 357); conditions: ME-180 AP-1-bla reporter, EGF-induced, beta-lactamase ratio, 5 h; at 7.69 µM (top of the series) unless noted;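 note: ME-180 reporter cells stimulated with EGF at its EC50 level; % is set by controls: 0 for no effect and ±100 for the full control effect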
Outline: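 Cells are seeded overnight, exposed to compound titrations and an EC50 level of EGF for 5 hours at 37 °C, then loaded with CCF4 dye for 2.5 hours. Beta-lactamase activity under the AP-1 element is read as a blue/green ratio.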

[3] = molecular target: Cytochrome P450 1A2 (Homo sapiens) (UniProt P05177); test: p450-cyp1a2 (AID 410; calls by dose curve; note: potency is the fitted concentration of half-maximal effect;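 for activity change, negative = inhibition: -100% = full effect of reference inhibitor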); conditions: recombinant CYP1A2, luciferin-ME demethylation, luminescence; series mostly up to 11.4 µM
Outline: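 Inhibition was calculated relative to 57 uM furafylline (full inhibition). The reaction used human CYP1A2 at 20nM with Luciferin-ME at its Km, 100uM, driven by an NADPH-regenerating system for 60 min at room temperature.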

[4] = NFAT Signaling Pathway (AID 444); conditions: Jurkat NFAT-bla M1, carbachol, beta-lactamase ratio, 5 h; at 7.69 µM (top of the series) unless noted;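 note: carbachol stimulus at about its EC50 of 1 µM final; % is set by controls: 0 for no effect and ±100 for the full control effect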
Outline: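 Read-out: CCF4 FRET ratio (460 nm/530 nm) after 1 h RT dye loading, used for %activity and AC50 from titration series. Cells: Jurkat NFAT-β-lactamase/M1 line, treated with compound plus 1 uM carbachol for 5 h, 37 °C.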

[5] = Stat Signaling Pathway (AID 446); conditions: ME-180 SIE beta-lactamase reporter, IL-6 stimulated, 5 h; at 7.69 µM (top of the series) unless noted;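 note: ME-180 cervical cancer cells given 40 pM IL-6 alongside compound; SIE-controlled beta-lactamase reporter measured as 460/530 nm FRET emission ratio; % is set by controls: 0 for no effect and ±100 for the full control effect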
Outline: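 ME-180 cells carrying a SIE-driven beta-lactamase reporter are stimulated with 40 pM IL-6 for 5 h at 37C in the presence of compound. The 460/530 nm FRET substrate ratio is read after 2.5 h at RT. Data are normalised to 300 pM IL-6 and to 125 nM JAK inhibitor controls.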

[6] = molecular target: Glucocorticoid receptor (Homo sapiens) (UniProt P04150); test: GR-GFP Redistribution (AID 450;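 active = compounds whose dose series gives a full or clear partial fitted curve of increased nuclear translocation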; note: potency is the fitted concentration of half-maximal effect); conditions: U2OS GR-GFP nuclear translocation, laser cytometry, 2 h
[7] = molecular target: Glucocorticoid receptor (Homo sapiens) (UniProt P04150); test: GR-EFC Redistribution (AID 451; calls by dose curve; note: potency is the fitted concentration of half-maximal effect); conditions: CHO-K1 GR-EFC translocation, beta-gal luminescence, 2 h
Outline: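 Translocation of GR-ED fusion to nuclear EA restores b-gal, read by luminescence after 1 h room-temperature detection. Engineered CHO-K1 biosensor cells, 1,000/well, exposed 2 h at 37 C to titrations up to 46 uM final.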

[8] = molecular target: Mitogen-activated protein kinase 10 (Mus musculus) (UniProt Q61831); test: JNK3 AlphaScreen Assay (AID 530); conditions: JNK3 lysate, c-Jun phosphorylation; series mostly up to 11.4 µM;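 note: kinase came from lysate of stimulated human HepG2 cells; signal reports phosphorylation of biotinylated GST-cJun 1-79 at Ser73 with 10 µM ATP; % is set by controls: 0 for no effect and ±100 for the full control effect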
Outline: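 Room-temperature AlphaScreen kinase assay; pre-activated HepG2 lysate as JNK3 source, biotin-GST-cJun(1-79) substrate, 10 uM ATP, compound 15 min preincubation.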

[9] = molecular target: 3',5'-cyclic-AMP phosphodiesterase 4B (Homo sapiens) (UniProt Q07343); test: qHTS Assay for Inhibitors of PDE-IV (AID 607; active = well fitted activation curve with a large enough effect in the main read-out, with a control signal flat, not every such curve was filed as active; note: % of control where 0% means no effect); conditions: HEK293 ACTOne CNG channel cells, membrane potential fluorescence; series mostly up to 22.9 µM
Outline: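 HEK293 ACTOne cells with CNG channel (1000/well), endogenous PDE4; membrane potential dye, compounds up to 22.9 uM final. Fluorescence Ex 535/Em 590; RO 20-1724 (100 uM final) as reference.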

[10] = molecular target: Cytochrome P450 2C9 (Homo sapiens) (UniProt P11712); test: qHTS Assay for Inhibitors and Substrates of Cytochrome P450 2C9 (AID 883; active = well fitted curve in the direction sought with a large enough effect; an effect the other way counts as inactive or inconclusive; note: nearly all actives have a fitted effect of over 60% in size; note: potency is the fitted concentration of half-maximal effect); conditions: recombinant CYP2C9, luciferin-H luminescence, 60 min; series mostly up to 11.4 µM
Outline: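 Inhibition of CYP2C9 is scored as loss of luminescence, with 57uM sulphaphenazole defining 100% inhibition. Substrate Luciferin-H is used at 100uM, equal to its KM; enzyme at 10nM in 25mM KPO4, 60 min at 37C with NADPH regeneration.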

[11] = molecular target: Cytochrome P450 3A4 (Homo sapiens) (UniProt P08684); test: qHTS Assay for Inhibitors and Substrates of Cytochrome P450 3A4 (AID 884; active = well fitted curve in the direction sought with a large enough effect; an effect the other way counts as inactive or inconclusive; note: potency is the fitted concentration of half-maximal effect; nearly all actives have a fitted effect of over 50% in size); conditions: recombinant CYP3A4, Luciferin-PPXE luminescence; series mostly up to 57.1 µM
Outline: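 20 nM human CYP3A4 with 25 uM Luciferin-PPXE (at KM) in 200 mM KPO4, preincubated 10 min with compound; NADPH regeneration started a 60 min RT reaction. Luciferin detected by luminescence, normalized to 57 uM ketoconazole as full inhibition.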

[12] = molecular target: Cytochrome P450 3A4 (Homo sapiens) (UniProt P08684); test: qHTS Assay for Activators of Cytochrome P450 3A4 (AID 885; active = well fitted curve in the direction sought with a large enough effect; an effect the other way counts as inactive or inconclusive; note: nearly all actives have a fitted effect of over 65% in size); conditions: recombinant CYP3A4, Luciferin-PPXE luminescence, 60 min; series mostly up to 11.4 µM
Outline: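 Human CYP3A4 (20 nM) with Luciferin-PPXE at 25 uM (its KM) in 200 mM KPO4; 10 min compound preincubation, then NADPH regeneration and 60 min reaction at RT. Luciferin read by luminescence; normalized to 57 uM ketoconazole full inhibition.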

[13] = molecular target: Cytochrome P450 2D6 (Homo sapiens) (UniProt P10635); test: qHTS Assay for Inhibitors and Substrates of Cytochrome P450 2D6 (AID 891; active = well fitted curve in the direction sought with a large enough effect; an effect the other way counts as inactive or inconclusive; note: potency is the fitted concentration of half-maximal effect; nearly all actives have a fitted effect of over 60% in size); conditions: recombinant CYP2D6, luciferin-ME EGE luminescence; series mostly up to 11.4 µM
Outline: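 Human CYP2D6 (5 nM) with 30 uM Luciferin-ME EGE (at Km) in 100 mM KPO4, compound preincubated 10 min, then NADPH regeneration system for 60 min at room temperature. Luciferin read by luminescence; normalized to 1.43 uM quinidine.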

[14] = molecular target: Cytochrome P450 2C19 (Homo sapiens) (UniProt P33261); test: qHTS Assay for Inhibitors and Substrates of Cytochrome P450 2C19 (AID 899; active = well fitted curve in the direction sought with a large enough effect; an effect the other way counts as inactive or inconclusive; note: potency is the fitted concentration of half-maximal effect; nearly all actives have a fitted effect of over 60% in size); conditions: recombinant CYP2C19, luciferin-H EGE luminescence; series mostly up to 11.4 µM
Outline: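 5nM enzyme + 10uM Luciferin-H EGE (=KM), 50mM KPO4; cpd pin-transferred, 10 min 37C; NADPH regen, 60 min 37C; stopped w/ luciferin detection reagent, 20 min; luminescence. Normalized to 57uM ketoconazole (AC100).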

Sequence of Cytochrome P450 3A4 (Homo sapiens) (P08684 whole entry, looked up): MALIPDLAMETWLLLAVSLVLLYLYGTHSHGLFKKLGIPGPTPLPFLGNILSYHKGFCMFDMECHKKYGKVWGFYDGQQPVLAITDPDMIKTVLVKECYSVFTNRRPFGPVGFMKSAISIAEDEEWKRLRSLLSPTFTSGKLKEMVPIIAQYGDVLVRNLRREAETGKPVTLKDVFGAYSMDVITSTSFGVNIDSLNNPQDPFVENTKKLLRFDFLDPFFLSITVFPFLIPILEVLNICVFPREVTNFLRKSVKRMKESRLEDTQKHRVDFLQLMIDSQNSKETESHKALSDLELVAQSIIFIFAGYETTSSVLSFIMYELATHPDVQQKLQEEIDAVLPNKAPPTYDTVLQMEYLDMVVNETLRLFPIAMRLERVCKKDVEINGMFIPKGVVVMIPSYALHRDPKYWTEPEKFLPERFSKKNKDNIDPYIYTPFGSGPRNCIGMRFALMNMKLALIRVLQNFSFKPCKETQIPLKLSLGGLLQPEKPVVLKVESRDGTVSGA
Sequence of Glucocorticoid receptor (Homo sapiens) (P04150 whole entry, looked up, the tested form may be a part): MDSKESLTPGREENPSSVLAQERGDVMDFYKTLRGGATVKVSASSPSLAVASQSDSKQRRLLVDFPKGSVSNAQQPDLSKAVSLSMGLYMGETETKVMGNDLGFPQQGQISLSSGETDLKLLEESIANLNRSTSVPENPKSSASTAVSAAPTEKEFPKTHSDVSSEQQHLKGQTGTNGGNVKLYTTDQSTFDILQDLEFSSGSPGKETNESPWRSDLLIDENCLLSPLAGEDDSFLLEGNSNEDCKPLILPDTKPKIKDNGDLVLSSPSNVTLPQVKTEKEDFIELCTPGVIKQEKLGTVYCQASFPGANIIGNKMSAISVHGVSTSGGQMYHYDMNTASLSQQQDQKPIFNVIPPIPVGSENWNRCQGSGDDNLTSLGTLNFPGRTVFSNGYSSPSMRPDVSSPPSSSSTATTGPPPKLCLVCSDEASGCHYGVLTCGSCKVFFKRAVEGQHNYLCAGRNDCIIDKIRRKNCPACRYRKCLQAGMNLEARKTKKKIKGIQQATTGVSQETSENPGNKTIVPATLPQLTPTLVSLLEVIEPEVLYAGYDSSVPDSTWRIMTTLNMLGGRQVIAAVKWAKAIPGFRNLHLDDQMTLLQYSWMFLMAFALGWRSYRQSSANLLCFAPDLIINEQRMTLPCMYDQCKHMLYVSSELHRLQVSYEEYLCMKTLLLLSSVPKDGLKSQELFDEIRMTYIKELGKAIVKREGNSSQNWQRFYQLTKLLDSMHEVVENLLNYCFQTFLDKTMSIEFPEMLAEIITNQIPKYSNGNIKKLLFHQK
Sequence of Cytochrome P450 1A2 (Homo sapiens) (P05177 whole entry, looked up): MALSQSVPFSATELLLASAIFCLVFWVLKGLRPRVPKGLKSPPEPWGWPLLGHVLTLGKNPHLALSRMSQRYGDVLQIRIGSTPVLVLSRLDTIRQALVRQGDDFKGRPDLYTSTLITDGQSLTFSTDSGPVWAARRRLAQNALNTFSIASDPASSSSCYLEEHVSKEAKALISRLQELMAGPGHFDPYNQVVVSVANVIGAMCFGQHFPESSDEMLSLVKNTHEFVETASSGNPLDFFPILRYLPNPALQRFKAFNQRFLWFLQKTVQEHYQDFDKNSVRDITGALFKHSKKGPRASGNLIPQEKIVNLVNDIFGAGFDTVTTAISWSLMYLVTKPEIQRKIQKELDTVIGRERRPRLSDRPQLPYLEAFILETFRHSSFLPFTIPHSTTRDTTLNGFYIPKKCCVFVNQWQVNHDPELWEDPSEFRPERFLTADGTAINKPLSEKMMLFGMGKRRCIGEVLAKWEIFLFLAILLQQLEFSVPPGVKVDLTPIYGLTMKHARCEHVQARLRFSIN
Sequence of Lysosomal acid glucosylceramidase (Homo sapiens) (P04062 whole entry, looked up): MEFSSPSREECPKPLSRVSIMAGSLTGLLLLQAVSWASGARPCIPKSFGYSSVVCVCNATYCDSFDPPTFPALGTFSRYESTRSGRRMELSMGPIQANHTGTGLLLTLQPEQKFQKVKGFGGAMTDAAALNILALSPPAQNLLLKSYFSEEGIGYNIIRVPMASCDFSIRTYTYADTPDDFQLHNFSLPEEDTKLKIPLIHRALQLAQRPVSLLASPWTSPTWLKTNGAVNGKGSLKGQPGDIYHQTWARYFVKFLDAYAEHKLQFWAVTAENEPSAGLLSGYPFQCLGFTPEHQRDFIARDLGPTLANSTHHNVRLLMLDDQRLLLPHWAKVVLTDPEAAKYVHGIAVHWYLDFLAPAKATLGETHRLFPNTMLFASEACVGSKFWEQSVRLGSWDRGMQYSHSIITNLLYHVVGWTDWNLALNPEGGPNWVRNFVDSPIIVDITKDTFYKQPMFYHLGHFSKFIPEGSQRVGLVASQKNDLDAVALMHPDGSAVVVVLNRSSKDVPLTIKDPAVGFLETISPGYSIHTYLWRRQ
Sequence of 3',5'-cyclic-AMP phosphodiesterase 4B (Homo sapiens) (Q07343 whole entry, looked up): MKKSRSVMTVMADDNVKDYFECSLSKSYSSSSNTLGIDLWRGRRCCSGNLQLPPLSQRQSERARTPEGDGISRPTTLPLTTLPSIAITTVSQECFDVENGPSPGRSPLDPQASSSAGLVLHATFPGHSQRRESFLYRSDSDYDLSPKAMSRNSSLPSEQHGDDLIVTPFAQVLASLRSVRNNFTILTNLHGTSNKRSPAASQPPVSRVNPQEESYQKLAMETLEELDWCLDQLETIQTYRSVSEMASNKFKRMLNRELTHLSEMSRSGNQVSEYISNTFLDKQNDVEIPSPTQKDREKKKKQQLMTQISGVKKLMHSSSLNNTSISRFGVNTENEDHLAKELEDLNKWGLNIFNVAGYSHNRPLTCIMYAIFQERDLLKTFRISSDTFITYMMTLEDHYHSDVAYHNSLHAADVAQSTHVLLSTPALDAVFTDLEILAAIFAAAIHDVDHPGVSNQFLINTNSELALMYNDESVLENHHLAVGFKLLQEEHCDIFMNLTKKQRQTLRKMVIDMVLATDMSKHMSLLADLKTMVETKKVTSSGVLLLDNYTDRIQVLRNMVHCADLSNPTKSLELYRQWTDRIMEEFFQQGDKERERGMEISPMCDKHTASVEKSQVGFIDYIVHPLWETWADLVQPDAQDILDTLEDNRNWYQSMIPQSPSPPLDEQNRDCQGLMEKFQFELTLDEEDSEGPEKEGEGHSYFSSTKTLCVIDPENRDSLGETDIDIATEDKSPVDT
Sequence of Cytochrome P450 2C9 (Homo sapiens) (P11712 whole entry, looked up): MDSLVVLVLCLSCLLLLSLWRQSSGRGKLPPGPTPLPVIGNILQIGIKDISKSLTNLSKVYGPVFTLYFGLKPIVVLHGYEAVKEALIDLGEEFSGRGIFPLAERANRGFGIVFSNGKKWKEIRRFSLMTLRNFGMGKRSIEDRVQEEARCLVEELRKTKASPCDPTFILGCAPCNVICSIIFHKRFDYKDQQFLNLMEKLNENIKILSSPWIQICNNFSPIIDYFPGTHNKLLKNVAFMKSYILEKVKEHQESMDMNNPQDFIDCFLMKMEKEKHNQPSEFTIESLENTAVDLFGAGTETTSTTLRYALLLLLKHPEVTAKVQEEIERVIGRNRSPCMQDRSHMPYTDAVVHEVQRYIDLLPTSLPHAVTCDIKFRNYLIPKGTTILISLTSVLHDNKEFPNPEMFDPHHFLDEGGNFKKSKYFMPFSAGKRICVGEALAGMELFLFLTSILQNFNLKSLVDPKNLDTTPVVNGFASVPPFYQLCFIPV
Sequence of Cytochrome P450 2D6 (Homo sapiens) (P10635 whole entry, looked up): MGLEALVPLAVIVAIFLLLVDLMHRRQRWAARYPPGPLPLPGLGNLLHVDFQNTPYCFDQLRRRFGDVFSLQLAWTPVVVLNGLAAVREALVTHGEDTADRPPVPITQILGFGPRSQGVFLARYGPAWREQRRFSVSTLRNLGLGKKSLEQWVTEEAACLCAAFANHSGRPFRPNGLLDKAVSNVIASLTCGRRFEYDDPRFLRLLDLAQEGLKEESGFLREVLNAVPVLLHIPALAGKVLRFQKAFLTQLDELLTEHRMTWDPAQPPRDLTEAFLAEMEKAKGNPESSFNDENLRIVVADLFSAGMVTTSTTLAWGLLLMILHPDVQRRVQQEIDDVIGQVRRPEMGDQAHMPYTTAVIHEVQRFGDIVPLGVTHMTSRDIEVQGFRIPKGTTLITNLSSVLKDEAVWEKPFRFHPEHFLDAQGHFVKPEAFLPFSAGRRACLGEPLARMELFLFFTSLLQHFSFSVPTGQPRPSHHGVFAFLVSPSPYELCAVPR
Sequence of Cytochrome P450 2C19 (Homo sapiens) (P33261 whole entry, looked up): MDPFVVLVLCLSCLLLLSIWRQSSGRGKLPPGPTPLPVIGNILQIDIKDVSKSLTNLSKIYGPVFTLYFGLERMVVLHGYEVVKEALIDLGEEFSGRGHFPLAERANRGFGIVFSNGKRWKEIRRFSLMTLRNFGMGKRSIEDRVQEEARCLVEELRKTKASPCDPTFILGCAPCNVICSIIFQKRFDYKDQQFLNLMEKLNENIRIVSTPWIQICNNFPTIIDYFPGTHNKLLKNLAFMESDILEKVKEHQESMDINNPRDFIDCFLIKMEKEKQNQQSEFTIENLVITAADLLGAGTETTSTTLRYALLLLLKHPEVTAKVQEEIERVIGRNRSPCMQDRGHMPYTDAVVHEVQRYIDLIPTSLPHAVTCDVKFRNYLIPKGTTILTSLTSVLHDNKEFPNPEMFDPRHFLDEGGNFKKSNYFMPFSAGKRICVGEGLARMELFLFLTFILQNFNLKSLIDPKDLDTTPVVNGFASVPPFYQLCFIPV

CC(C)=NNc1ncnc2nc[nH]c12
active: Potency [3] 0.794 µM
inactive: Potency [1] > 11.4 µM | activity change, negative = inhibition [2] -3.94% | activity change, negative = inhibition [4] 3.34% | activity, negative = inhibition [5] 8.2% | Potency [6] > 46 µM | Potency [7] > 9.22 µM | Potency [8] | Potency [9]

O=C(O)c1[nH]c2c([N+](=O)[O-])cc([N+](=O)[O-])cc2c1C(=O)O
active: Potency [3] 0.126 µM | Potency [10] 3.16 µM
inactive: Potency [1] > 11.4 µM | activity change, negative = inhibition [2] 0.189% | activity change, negative = inhibition [4] 2.5% | activity, negative = inhibition [5] -6.73% | Potency [6] > 46 µM | Potency [7] > 9.22 µM | Potency [8] | Potency [9]

CC1=CC(C)(C)Nc2ccc(CSc3ccccc3)cc21
inactive: Potency [1] > 11.4 µM | activity change, negative = inhibition [2] 3.94% | activity change, negative = inhibition [4] -4.82% | activity, negative = inhibition [5] -11.8% | Potency [6] > 46 µM | Potency [7] > 9.22 µM | Potency [8] | Potency [9] | Potency [12]
active: Potency [3] 0.501 µM | Potency [10] 0.199 µM | Potency [11] 3.98 µM | Potency [13] 0.631 µM | Potency [14] 0.316 µM

COc1ccc(-c2nc(N)c3ncn([C@H]4O[C@@H](CO)[C@@H](O)[C@@H]4O)c3n2)cc1
inactive: Potency [1] > 11.4 µM | activity change, negative = inhibition [2] -12.4% | activity change, negative = inhibition [3] -13% [at 2.29 µM] | activity change, negative = inhibition [4] 0.656% | activity, negative = inhibition [5] 3.98% | Potency [6] > 46 µM | Potency [7] > 9.22 µM | Potency [8] | Potency [9]

O=C1C2C3C=CC(C2C(=O)N1CN1CCOCC1)C1C2C(=O)N(CN4CCOCC4)C(=O)C2C31 (configuration not stated)
inactive: Potency [1] > 11.4 µM | activity change, negative = inhibition [2] 1.83% | Potency [3] | activity change, negative = inhibition [4] 6.33% | activity, negative = inhibition [5] 11.2% | Potency [6] > 46 µM | Potency [7] > 9.22 µM | Potency [8] | Potency [9]

NCCSC[C@H](N)C(=O)O
inactive: Potency [1] > 11.4 µM | activity change, negative = inhibition [2] -5.07% | Potency [3] | activity change, negative = inhibition [4] 6.39% | activity, negative = inhibition [5] 6.75% | Potency [6] > 46 µM | Potency [7] > 9.22 µM | Potency [8] | Potency [9] | Potency [10]

N[C@@H](Cc1ncccn1)C(=O)O
inactive: Potency [1] > 11.4 µM | activity change, negative = inhibition [2] -0.104% | Potency [3] | activity change, negative = inhibition [4] 3.63% | activity, negative = inhibition [5] 3.82% | Potency [6] > 46 µM | Potency [7] > 9.22 µM | Potency [8] | Potency [9] | Potency [10]

S=C(S)NCCCn1ccnc1
inactive: Potency [1] > 11.4 µM | activity change, negative = inhibition [2] 7.59% | activity change, negative = inhibition [4] -2.39% | activity, negative = inhibition [5] 6.25% | Potency [6] > 46 µM | Potency [7] > 9.22 µM | Potency [8] | Potency [9] | Potency [12]
active: Potency [3] 3.16 µM | Potency [10] 2 µM | Potency [11] 1.58 µM | Potency [13] 0.794 µM

O=C(O)[C@H](Cc1ccc(O)c([N+](=O)[O-])c1)N1C(=O)c2ccccc2C1=O
inactive: Potency [1] > 11.4 µM | activity change, negative = inhibition [2] 0.441% | activity change, negative = inhibition [3] -17.9% [at 2.29 µM] | activity change, negative = inhibition [4] 11.4% | activity, negative = inhibition [5] 2.16% | Potency [6] > 46 µM | Potency [7] > 9.22 µM | Potency [8] | Potency [9]

COc1cccc2c1C(=O)c1c(O)c3c(c(O)c1C2=O)C[C@@](O)(C(=O)CO)C[C@H]3O[C@H]1C[C@@H](N)[C@H](O)[C@@H](C)O1.[W]
inactive: Potency [1] > 11.4 µM | activity change, negative = inhibition [2] 0.391% | Potency [3] | activity change, negative = inhibition [4] -27.2% | activity, negative = inhibition [5] 14.9% | Potency [6] > 46 µM | Potency [7] > 9.22 µM | Potency [8] | Potency [9]

Cn1c(=S)c2[nH]c(SCCN3CCCC3)nc2n(C)c1=O
inactive: Potency [1] > 11.4 µM | activity change, negative = inhibition [2] -5.98% | activity change, negative = inhibition [3] -29.7% [at 2.29 µM] | activity change, negative = inhibition [4] 11.4% | activity, negative = inhibition [5] -0.274% | Potency [6] > 46 µM | Potency [7] > 9.22 µM | Potency [8] | Potency [9]

Cc1ccc(NC(=O)c2ccccc2C(=O)O)cc1C
inactive: Potency [1] > 11.4 µM | activity change, negative = inhibition [2] -1.74% | activity change, negative = inhibition [4] -27.9% | activity, negative = inhibition [5] -5.42% | Potency [6] > 46 µM | Potency [7] > 9.22 µM | Potency [8] | Potency [9]
active: Potency [3] 3.98 µM

COc1ncc2nc(-c3ccc(Cl)cc3)c(=O)n(C[C@H]3CCCO3)c2n1
inactive: Potency [1] > 11.4 µM | activity change, negative = inhibition [2] -1.85% | activity change, negative = inhibition [4] -7.47% | activity, negative = inhibition [5] -9.41% | Potency [6] > 9.22 µM | Potency [7] > 46 µM | Potency [8] | Potency [9]
active: Potency [3] 0.501 µM

CS(=O)(=O)N(CC(=O)O)Cc1ccccc1
inactive: Potency [1] > 11.4 µM | activity change, negative = inhibition [2] 13.2% | Potency [3] | activity change, negative = inhibition [4] 14.9% | activity, negative = inhibition [5] 10.2% | Potency [6] > 46 µM | Potency [7] > 9.22 µM | Potency [8] | Potency [9]

Cc1ccc(N2CCN(CCC(=O)O)CC2)cc1
inactive: Potency [1] > 11.4 µM | activity change, negative = inhibition [2] 4.25% | Potency [3] | activity change, negative = inhibition [4] 2.05% | activity, negative = inhibition [5] 2.74% | Potency [6] > 46 µM | Potency [7] > 9.22 µM | Potency [8] | Potency [9]
